Measured values from publication PMC4336329 (PLoS ONE, 2015).
Among all 310,000 compounds or so, about 14,000 (4.5%) showed an effect of 50% or more. Effects have a minus sign here. What follows is part of a selection rich in strong results, with near analogues and random picks from the rest.

Target: human ether-à-go-go-related gene (hERG) potassium channel (human, UniProt Q12809)
Assay: primary screen, population patch clamp on CHO cells stably expressing hERG; higher = less effect of the substance
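Also: peak tail current of the secondary pulse compared with the same well before compound.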

Sequence of human ether-à-go-go-related gene (hERG) potassium channel (Q12809 whole entry, looked up): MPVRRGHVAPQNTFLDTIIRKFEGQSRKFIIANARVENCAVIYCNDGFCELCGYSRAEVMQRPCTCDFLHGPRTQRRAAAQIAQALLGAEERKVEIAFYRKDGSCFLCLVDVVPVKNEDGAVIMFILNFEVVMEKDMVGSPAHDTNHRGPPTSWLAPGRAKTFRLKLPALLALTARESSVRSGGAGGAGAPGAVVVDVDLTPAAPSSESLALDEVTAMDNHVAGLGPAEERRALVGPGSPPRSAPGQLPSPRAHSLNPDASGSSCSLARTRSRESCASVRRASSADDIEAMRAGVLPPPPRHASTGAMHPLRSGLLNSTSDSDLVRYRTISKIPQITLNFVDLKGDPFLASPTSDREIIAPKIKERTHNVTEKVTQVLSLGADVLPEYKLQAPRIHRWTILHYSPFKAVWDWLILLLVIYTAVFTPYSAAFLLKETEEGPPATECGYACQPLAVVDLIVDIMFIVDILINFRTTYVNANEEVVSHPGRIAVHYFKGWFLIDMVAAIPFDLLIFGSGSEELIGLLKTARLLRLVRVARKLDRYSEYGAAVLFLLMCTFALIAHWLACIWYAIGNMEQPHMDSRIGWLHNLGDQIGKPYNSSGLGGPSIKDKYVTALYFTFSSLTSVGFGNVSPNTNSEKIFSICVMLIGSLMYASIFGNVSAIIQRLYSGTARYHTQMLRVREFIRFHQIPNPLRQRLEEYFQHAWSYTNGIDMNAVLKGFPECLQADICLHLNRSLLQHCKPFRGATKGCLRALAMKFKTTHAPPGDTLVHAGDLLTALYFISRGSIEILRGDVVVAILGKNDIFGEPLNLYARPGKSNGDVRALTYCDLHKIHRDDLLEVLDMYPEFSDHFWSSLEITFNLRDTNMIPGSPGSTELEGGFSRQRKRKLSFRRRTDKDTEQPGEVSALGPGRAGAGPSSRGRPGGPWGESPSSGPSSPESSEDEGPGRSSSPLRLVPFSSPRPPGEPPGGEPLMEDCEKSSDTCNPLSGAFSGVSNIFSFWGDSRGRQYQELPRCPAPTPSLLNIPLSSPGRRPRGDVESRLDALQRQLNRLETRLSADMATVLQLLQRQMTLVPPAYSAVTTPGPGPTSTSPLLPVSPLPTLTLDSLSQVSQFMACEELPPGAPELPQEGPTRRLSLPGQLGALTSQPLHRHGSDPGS

Row | Compound | hERG current change (%, negative = inhibition) at 10uM
1 | COC(=O)c1ccc(-n2cnc(Cl)n2)c(F)c1 | -7.27%
2 | C=CCc1cc(Cl)ccc1OCCOCCNC(C)CC.O=C(O)C(=O)O (stereo not shown) | -69.2%
3 | CCCCN(C)CCCNC(=O)CCn1nc(-c2ccccc2)ccc1=O | -52.9%
4 | Cc1cc(OCCCn2ccnc2)ccc1[N+](=O)[O-].O=C(O)C(=O)O | -2.51%
5 | CCOc1ccc(CN(C)CC(=O)NNC(=O)c2ccc(Cl)cc2)cc1OC | -60.3%
6 | COc1cc(CNCCCN2CCOCC2)c(Br)cc1OC(C)C.Cl | 5.58%
7 | CC1CN(CC(O)COc2ccccc2C(C)(C)C)CC(C)O1.Cl (stereo not shown) | -10.1%
8 | CCn1c(COc2ccccc2)nnc1SCC(=O)Nc1ccc2c(c1)OCCO2 | -6.9%
9 | CCCc1cnc(N2CCN(C(=O)c3ccc(F)cc3)CC2)nc1 | -43.1%
10 | O=C(Nc1cc(=O)[nH]c2ncnn12)c1ccccc1F | 11%
11 | COc1ccccc1C1CC(c2ccccc2)=NN1C(=O)c1ccccc1 (stereo not shown) | 11.9%
12 | CC(C)Nc1nc(SC(C)C(=O)Nc2ccccc2)nc(N(C)C)n1 (stereo not shown) | -51.4%
13 | Cn1c(SCC(=O)N/N=C/C=C\c2ccccc2[N+](=O)[O-])nc2ccccc21 | 10.4%
14 | OC(CNCc1ccccc1F)(c1ccc(F)cc1)c1ccc(F)cc1 | -26.7%
15 | COc1ccc(N2CCN(CC(O)COc3ccccc3[N+](=O)[O-])CC2)cc1.Cl (stereo not shown) | -44.1%
16 | O=C(CO/N=C/c1ccc(OC(F)F)cc1)NCc1ccco1 | -51.8%
17 | CCNC(=O)c1c(O)c2ccccc2[nH]c1=O | -62.5%
18 | CC(=O)Nc1ccc(S(=O)(=O)NCCC(=O)OCc2ccccc2F)cc1 | -8.68%
19 | CC(C)=CCOc1ccc2c(C)c(CC(=O)N3C[C@H]4C[C@@H](C3)c3cccc(=O)n3C4)c(=O)oc2c1C | -57.3%
20 | CC(=O)c1cccc(CN2CCC(CO)(Cc3ccccc3)CC2)c1 | -22.9%
21 | Nc1c(Cl)cc(-c2csc(N3CCCC3c3nc4cc(Cl)c(Cl)cc4n3CCOCCO)n2)cc1Cl (stereo not shown) | -0.601%
22 | CC(C)(CC(=O)O)CC(=O)Nc1ccc2c(c1)ncn2CCc1ccccc1 | 15.8%
23 | Cc1ccn2cc(CSc3ccccc3N)nc2c1 | -29.1%

Row | Compound | hERG current change (%, negative = inhibition) at 10uM
24 | CC(C)CCN1CCC(n2nccc2NC(=O)c2ccc3c(c2)OCO3)CC1 | -5.16%
25 | COc1ccc2c(c1)c(C(=O)N1CCN(C)CC1)c(C)n2-c1ccccc1 | -44%
26 | Cn1cc(CN2CCC(CO)(CCCc3ccccc3)CC2)c(-c2ccccc2)n1 | -66.3%
27 | COCCn1c(CN2CCN(c3ccccc3)CC2)nc2c1c(=O)n(C)c(=O)n2C | -13.8%
28 | Cc1nn(Cc2ccccc2)c(C)c1C(=O)OCC(=O)c1cc(C)n(C2CC2)c1C | -10.2%
29 | CCCOc1ccc2oc(=O)c3c(c2c1)CCCN3C(=O)CN(C)Cc1ccccc1 | -29.7%
30 | Cc1ccc(SCCOCCN2CCc3ccccc3C2)cc1 | -60.5%
31 | O=C(Nc1ccc(F)c(Cl)c1)C1CCCC1 | 25.2%
32 | N#Cc1ccc(OCCN2CCc3ccccc3C2)cc1 | -45.2%
33 | CC(C)CN1CCN(Cc2cccn2-c2ccccn2)CC1CCO (stereo not shown) | -55.9%
34 | CCOc1ccccc1NC(=O)C(OC(=O)C1CC1)c1ccccc1 (stereo not shown) | -10.3%
35 | O=C(/C=C/c1ccco1)N1CCC(Cc2ccccc2)CC1 | 4.42%
36 | O=C(Cn1ncc2c3ccccc3n(Cc3ccccc3)c2c1=O)NCCN1CCOCC1 | -57%
37 | Cc1ccc(N(CC(=O)NCc2ccc(F)cc2)S(=O)(=O)c2c(C)nn(C)c2C)cc1 | -24.5%
38 | CC(C)=CCN1CCN(Cc2ccc(C)s2)CC1CCO (stereo not shown) | -16.1%
39 | CCCNC(=O)CNC(=S)N(Cc1ccccc1F)C1CCCCC1 | -10.8%
40 | Cl.OC(COc1ccc2c(c1)OCO2)CN1CCCC1 (stereo not shown) | 5.48%
41 | O=C(Nc1ccc(Cl)cc1)N1CCC(CO)(Cc2ccccc2)CC1 | -46.6%
42 | COc1cccc(N(CC(=O)NC2CCCC2)C(=O)CCC(=O)Nc2cc(C)on2)c1 | -16.4%
43 | CCn1c(CN2CCN(Cc3ccc(C)cc3)C(CCO)C2)nc2ccccc21 (stereo not shown) | -74.7%
44 | Cc1ccc(CNC(=O)CCN2C(=O)[C@@H]3Cc4ccccc4CN3C2=O)cc1 | -40.5%
45 | CCCOc1ccccc1N/C(=N\S(=O)(=O)c1ccc(C)cc1)Nc1nc(C)cc(C)n1 | 26.1%
46 | Cc1ccc(C(=O)N/C(=C\c2cccc([N+](=O)[O-])c2)C(=O)OCN2C(=O)c3ccccc3C2=O)cc1 | -11%

Row | Compound | hERG current change (%, negative = inhibition) at 10uM
47 | COc1ccc(-c2cc(C(=O)Nc3ccccc3F)on2)cc1 | 23.3%
48 | O=C(c1ccccc1)c1c[nH]c2ccccc12 | 14.6%
49 | C=CCn1c(SCC(=O)Nc2ccc(F)cc2F)nnc1-c1cnccn1 | -58.8%
50 | O=C(NNc1ncccc1-n1cccc1)c1ccc(Cl)cc1 | -15.4%
51 | NC(=O)C1(N2CCCCC2)CCN(C2CC(=O)N(Cc3ccc(N4CCCC4=O)cc3)C2=O)CC1 (stereo not shown) | 5.32%
52 | CC(C)CCNC(=O)C(c1ccncc1)N(CC1CCCO1)C(=O)Cn1nnc(-c2ccc(F)cc2)n1 (stereo not shown) | -64.8%
53 | CCCCNC(=O)C1CCN(S(=O)(=O)c2ccc3c(c2)CC(C)N3C(=O)C2CC2)CC1 (stereo not shown) | 1.16%
54 | O=C(CNC(=S)N(CCCN1CCOCC1)Cc1cccs1)N1CCCCCC1 | -41.4%
55 | CC(C)c1cccc(C(C)C)c1NC(=O)COC(=O)[C@H](C)NC(N)=O | 16.8%
56 | Cc1ccc(Nc2nc(N)c([N+](=O)[O-])c(N3CCC(C)CC3)n2)cc1C | 7.13%
57 | CCN(CC)S(=O)(=O)c1ccc(N2CCCC2)c(NC(=O)CC(C)(C)C)c1 | -2.34%
58 | CN1CCN(C(=O)c2cn(-c3ccccc3)nc2-c2cccnc2)CC1 | -18.4%
59 | Nc1c(C(=O)CSc2nc(-c3ccccc3)cs2)c(=O)[nH]c(=O)n1C1CC1 | -7.63%
60 | O=C(CSc1nc2ccccc2nc1N1CCOCC1)Nc1ccccc1F | -4.19%
61 | COc1ccc(-n2c(SCc3ccc([N+](=O)[O-])cc3)nnc2-c2ccccc2)cc1 | -24.4%
62 | Cc1nn(C)c(C)c1S(=O)(=O)NC1CCCC1 | -12%
63 | COC(=O)C1=C(C)N(Cc2ccccc2)C(=NCCc2cccnc2)N[C@H]1c1ccccc1 | -63%
64 | C=C(C)c1cccc(C(C)(C)NC(=O)NC2CCCC2)c1 | 15.1%
65 | O=C(Nc1ccc(Cl)cc1C(=O)NCC1CCCO1)c1ccc(Cl)cc1Cl (stereo not shown) | -10.2%
66 | COc1ccc(-c2ocnc2C(=O)Nc2ccc3c(c2)CCC3)cc1 | 8.64%
67 | CN(C(=O)CN1CC=C(c2ccccc2)CC1)c1c(N)n(Cc2ccccc2)c(=O)[nH]c1=O | 25.8%
